The whole screen tested about 48,000 compounds, of which about 13,000 (27%) showed an effect of 50% or more. This is one part of the list.
Test system: Wolbachia pipientis
Assay: Anti-Wolbachia Cell-Based Screen
Assay type: functional
Design: scale not given: in the data most compounds retested in dose-response had high values
Details: 5 µM

Compound	Percent Effect [%]
COc1cc(-c2cccc3c2OC(CN)C3)ccc1O (stereo not given)	12.42
CC(C)N1CCC(N2CCN(C3CCC3)CC2CCO)CC1 (stereo not given)	3.855
Cc1n[nH]c(C2CN(Cc3csc(C4CCCC4)n3)CCO2)n1 (stereo not given)	6.822
Cc1ccc(N2CCN(C(=O)COc3ccccc3)CC2)nn1	-10.88
CCc1ccc(CCC(=O)N2CCC(=O)Nc3cccnc32)cc1	-4.556
COc1cccc(N2CCC(CNC(=O)CN3CSCC3=O)C2)c1 (stereo not given)	-9.493
CN(C)C(C(=O)N1CCSCC1)c1ccccc1F (stereo not given)	0.1762
CCn1ccnc1CN1CCCN(C(=O)c2cncnc2C)CC1	-6.711
NC(=O)C1CCCN(c2ncnc3c2Cc2ccccc2OC3)C1 (stereo not given)	10.44
CN(C)CCN1CCC(CNCc2c[nH]nc2C(C)(C)C)CC1	106
CO[C@H]1C[C@@H](O)C12CCN(C(=O)c1cccc(CCC(C)(C)O)c1)CC2	-1.029
CCOc1ncccc1CNC(=O)Nc1ccc(CC)cc1	115
Cc1ccnc(NC(=O)c2[nH]nc(C(C)C)c2Br)c1	97.23
COCCn1cc(C(=O)N2CCCC2c2cccc(F)c2)ccc1=O (stereo not given)	1.276
CN(C)C(=O)N1CCC2(CCCN(CCOc3ccccc3)C2)C1.O=C(O)C(F)(F)F (stereo not given)	102.1
CC(C)c1ccc(CNC(C)c2ccc(S(=O)(=O)N(C)C)cc2)cc1 (stereo not given)	1.332
O=C(CCNC(=O)c1ccccc1F)NCCNc1cccnc1	5.027
Cc1oncc1C(=O)N1CCC2(CC1)CC(N1CCOCC1)C2.O=C(O)C(F)(F)F	99.49
CCn1cc(NC(=O)CN2CCC(Oc3ccc(F)cc3)CC2)c(C)n1.Cl	113.2
CC(NC(=O)Cc1ccon1)c1ccc(OCC2CC2)c(F)c1 (stereo not given)	0.6015
CCn1cc(S(=O)(=O)N2CCCC3(CC=CNC3=O)C2)cn1 (stereo not given)	97.1
CCCC(C)Sc1nnnn1C1CCOCC1 (stereo not given)	-26.91

Compound	Percent Effect [%]
CC1CCc2nc(NC(=O)CN(C)C(=O)c3ccco3)sc2C1 (stereo not given)	6.016
COCCN1CCC2(CC1)CN(C(C)=O)c1ccc(C)cc12.O=C(O)C(F)(F)F	24.24
CCC(C)N(Cc1ccc(C)cc1)Cc1c[nH]c(C)n1 (stereo not given)	14.09
CC(C)C(O)C1CCN(c2ccnc(C(=O)NCc3ccco3)c2)CC1 (stereo not given)	-3
O=C(COCc1ccccc1)N1CCCC1c1noc(C2CC2)n1 (stereo not given)	106.9
CN(CCNC(=O)N1CCN(Cc2ccon2)CC1)c1ccccc1	-8.314
CCOCCCNC(=O)c1cc(C)nc(N2CCCC2)n1	24.14
O=C1CCCN1CCc1nc(-c2ccsc2)no1	3.312
N#CC1CCCN(c2nc(-c3ccccc3)nc3c2CCNCC3)C1 (stereo not given)	6.584
O=C(O)C1(n2cccn2)CCN(c2nc(-c3ccccc3)no2)CC1	-0.7442
CNC(=O)NC(=O)CN1CCC(c2cccc(F)c2)C1 (stereo not given)	-6.233
CCN1CC(CN(C)Cc2nc(-c3ccoc3)oc2C)CC1=O (stereo not given)	101.6
COc1cc(Cl)ccc1CNC(=O)N(C)C(C)CS(C)(=O)=O (stereo not given)	2.125
O=C(NCCc1ccncc1)C1CCN(Cc2ccco2)CC1	7.688
CCCn1nccc1C(=O)N1CCN(C2CCc3ccccc3C2)CC1 (stereo not given)	-8.816
CCS(=O)(=O)N1CCC(c2nnc(CN3CCOCC3)n2C)CC1	4.44
O=C(Nc1cc(-c2ccncc2)no1)C1CCCCC1	-8.136
Cc1ccc(CN[C@@H]2CO[C@H](CNS(=O)(=O)c3ccccc3)[C@H]2O)cc1	-4.281
CCN(Cc1noc(CC(C)C)n1)Cc1ccccc1Cl	16.12
Cc1nnc2n1CCN(C(=O)CN(C)Cc1ccccc1)C2	125
Cc1ccc(N2CCCc3sc(C(=O)NCc4ccncc4)nc32)nn1	-3.066
CC(=O)N1CC(=O)N(c2ccccc2)CC12CCN(Cc1cccs1)C2.O=C(O)C(F)(F)F (stereo not given)	4.365

Compound	Percent Effect [%]
Cc1cccc(NC2CCN(C(=O)Nc3cc(C)on3)CC2)n1	-9.175
O=C1NC2(Cc3ccccc31)CN(CC1CCNC1)C2 (stereo not given)	109.8
O=C1CC(NS(=O)(=O)c2ccc(Br)cc2)CN1 (stereo not given)	151.1
Cc1ccc(C(=O)N2CCCN(C)c3ccc(F)cc32)o1	112.2
CCOCC(=O)N1C[C@@H](NC(C)=O)[C@H](c2ccc(OC)cc2)C1	0.296
CCCN1CC2(CCN(C)CC2)CC1C(=O)NCCn1ccc(C)n1 (stereo not given)	5.137
O=C(c1ccc(-n2cnnc2)cc1)N1CCC(Nc2cccnn2)CC1	87.89
CCSc1ccc(C(C)NC(=O)CNS(C)(=O)=O)cc1 (stereo not given)	4.212
O=C1CCC(c2nc(C3CCNCC3)no2)N1 (stereo not given)	104.8
Cc1ccc(N2CCCC(NCc3cc(C)on3)C2)nn1 (stereo not given)	114.3
COc1c(C)cc(S(=O)(=O)NCC2CNCCOC2)cc1C (stereo not given)	-7.949
NC(=O)CCSCc1cc(Br)cc2cccnc12	-18.43
Cn1cnnc1S(=O)(=O)C1CCN(C(=O)c2cccs2)CC1	-12.26
CCN(CC)C(=O)c1cc(Br)cc(S(=O)(=O)N2CCOCC2)c1F	-12.93
O=C(c1ccccc1C(F)(F)F)N1C[C@@H](CN2CCOCC2)[C@@H](CO)C1	-0.09435
Cc1ccnc(N2Cc3cnn(Cc4ccc(F)cc4)c3C2)n1	-9.844
CCC[C@@H]1CN(C(=O)c2cc3ccccc3cc2O)C[C@H]1N(C)C	2.808
COc1ccccc1C(=O)NC[C@H]1COCc2nc3c(C)cccc3n21	-7.945
COC(=O)N1CCN(C(=O)c2ccc(C)c(N3CCNC3=O)c2)CC1	-15.45
C[C@]1(O)CCN(Cc2c[nH]cn2)C[C@@H]1Oc1cccc(F)c1	125.6
CC(C)n1nc(CN2CCCC2=O)c2c1CN(C(=O)c1ccco1)C2	113.5
